# In publication PMC12136788:
# Substitutions are numbered along the chain they refer to. Over roughly 5,800 sequences, “enrichment r” has its median near 0.54; the highest 2% begin near 16. Many of the other results were omitted from the sample, so the highest values are more common in it than they were.
# B1: ENSG00000145990:stop:overlap|stop_codon|ENSG00000145990|stop_codon|NA|stop_codon (ssRNA)
# RNA: GGGAGUUCUACAGUCCGACGAUCUGAGCCCCGCCUACCUGAUCAGCGAGGCCAUGCGCCGCAGCAGGAUGUCCCUCUACUGUUAGCACAGAUUGAGAACCUCGGGGACUUGAGCCUUCUGCAGGGGAUGUCCACAGAGAGGGACAACAGAGGAUUGAGCAUCA
# B2: chr9:124811826:124811928:+|3pUTR|ENSG00000185585|msi1|FALSE|unique (ssRNA)
# RNA: GGGAGUUCUACAGUCCGACGAUCAAGAAAUUUUCUAGCCCAACUCCCUGUUUCAUGAAAGAGAAAAGAGGCUCAGAAAAGUUUAGAGAGCAGCUCAGUGUCACACUGGGAGCUGGGCACAGCCGAUCUCCUUCCAGAAGGGUUCAACAGAGGAUUGAGCAUCA
# B3: chr6:53267885:53267986:-|3pUTR|ENSG00000012660|msi1_unk|total|mutant (ssRNA)
# RNA: GGGAGUUCUACAGUCCGACGAUCUUUAAUGUAAAUCUAACCGUACUUGUAAUUUCUUUCUGCUCCGAAUCUAAAGAUGUGUUCCGAACCUCUUGUUUAAAAAUAACCGACUGCUUAUCAUAAAAUCACAUCUCACACAUUUGACAACAGAGGAUUGAGCAUCA
# B4: chr6:53267885:53267986:-|3pUTR|ENSG00000012660|msi1_unk|FALSE|overlapping (ssRNA)
# RNA: B3 RNA with C40U, C41A, C64U, C65A, C83U, C84A, C106U, C107A
# B5: chr2:171983412:171983537:+|3pUTR|ENSG00000128708|unk|FALSE|unique (ssRNA)
# RNA: GGGAGUUCUACAGUCCGACGAUCUGAUGACUUUAAUUUUAAAAUCUUGUGACAUUUUGCUUAUACUAAAAGUUAUCUAUCUUUAGUUGAAUAUUUUCUUUUGGAGAGAUUGUAUAUUUUAAAAUACUGUUUAGAGUUUAUGAGCAACAGAGGAUUGAGCAUCA
# B6: chr9:14618660:14618761:-|3pUTR|ENSG00000175893|msi1|FALSE|unique (ssRNA)
# RNA: GGGAGUUCUACAGUCCGACGAUCUUAGCUUUCCACAGGGAUUUCUUGAAAUGCUUUUGUUAUUAAACUCAAAAGGCAGUGAUUAGGAUGAAAUAAUUGUACAUAAUUUAUUUUAGUACUGACAGUGUUACAGAUUCUAAUUUACAACAGAGGAUUGAGCAUCA
# B7: chr4:110049619:110049852:-|3pUTR|ENSG00000170522|msi1|FALSE|unique (ssRNA)
# RNA: GGGAGUUCUACAGUCCGACGAUCUUGUUCAAUGUGACAUAAUAGUAUUAUAAUUGGUUAAGUAGCUUAAUGAUUAGGCAAACUAGAUGAAAAGAUUAGGGGCUUCCACACUGCAUAGAUUACACGCACAUAGCCACGCAUACACAACAGAGGAUUGAGCAUCA
# B8: chr4:110049619:110049852:-|3pUTR|ENSG00000170522|msi1|total|mutant (ssRNA)
# RNA: GGGAGUUCUACAGUCCGACGAUCUUGUUCAAUGUGACAUAACCGUAUUAUAAUUGGUUAAGCCGCUUAAUGAUCCGGCAAACCCGAUGAAAAGAUCCGGGGCUUCCACACUGCACCGAUUACACGCACACCGCCACGCAUACACAACAGAGGAUUGAGCAUCA
# B9: ENSG00000198589:be:win_4601|CDS|ENSG00000198589|bound_else_gene|NA|bound_elsewhere_windowed (ssRNA)
# RNA: GGGAGUUCUACAGUCCGACGAUCUGGCAGUAGUAUACUUUAUCUCUGUUCUUAUGGUCUCCAAGUACAGAGACAUUUUGGAACCCCAAAAUGAAAGGCAUAGCCAGUCAUGUACAGAAACUGGCAGUGAAAAUGAGAAUGUAUCAACAGAGGAUUGAGCAUCA
# B10: chr4:17843545:17843646:+|3pUTR|ENSG00000109805|msi1|total|mutant (ssRNA)
# RNA: GGGAGUUCUACAGUCCGACGAUCCUGUGCGCUUCCACGUUACUUUGGCCUGUAUUAAAGCAGCCGAGCAGCAUCAGUUAUUACCGUCCAGAAAAAGUGUGCAUCAGUCAGUCACACAGAUUUAUCACAAUCUGAGGUGGGCCUCAACAGAGGAUUGAGCAUCA
# B11: chr8:22006149:22006250:+|3pUTR|ENSG00000130227|msi1|total|mutant (ssRNA)
# RNA: GGGAGUUCUACAGUCCGACGAUCGAAUGUAUGAACUGGAGGAAGUUACUACAGUGGAAGGGUUCUUAAUAACAAGGUCUACCCCGCAUGAAGUAUUUAACAUUCUCCCAUCCCUUAAAAAAUAUACAUUUUUAUAAAAUGAAACAACAGAGGAUUGAGCAUCA
# B12: chr6:145799413:145799514:-|3pUTR|ENSG00000118496|msi1|total|mutant (ssRNA)
# RNA: GGGAGUUCUACAGUCCGACGAUCUUAUCUCACAUACUUACAACUCAACACACAGAGUGACCAUGUGCAGCUUUCUUUUUUGUCCGAUGCCACAUCCGAAGACUCAUCGCAGUGUGUUAUAUGACAGGACAAAGCAAAAACAAACAACAGAGGAUUGAGCAUCA
# B13: chr11:46383557:46383658:+|3pUTR|ENSG00000110492|msi1_unk|FALSE|overlapping (ssRNA)
# RNA: GGGAGUUCUACAGUCCGACGAUCCCACGCCCUCCCUCUCCCAGGCCCGAGAUGUGACCCACCAGUGCCUUCUGUCUGCUCGUUAGCUUUAAUCAAUCAUGCCCUGCCUUGUCCCUCUCACUCCCCAGCCCCACCCCUAAGUGCCAACAGAGGAUUGAGCAUCA
# B14: ENSG00000107863:be:win_551|CDS|ENSG00000107863|bound_else_gene|NA|bound_elsewhere_windowed (ssRNA)
# RNA: GGGAGUUCUACAGUCCGACGAUCAAGGCAACGAAGCUUAUAGCGGCAAUGCCCGCAAUAUACCUGAACCUCCACCAAUCUGCUAUCCCUGGCUGCCAUCUGCCCCAUCAGCCAUGGCACAGCCAGUUGAAAUAUCUCCUCCUGCAACAGAGGAUUGAGCAUCA
# B15: chr8:65707876:65707977:+|CDS|ENSG00000066855|unk|FALSE|unique (ssRNA)
# RNA: GGGAGUUCUACAGUCCGACGAUCCCUGCUGCCCUCAUAGCAGAGGCUCUGAAAAAGAAAUUUGCUUAUCGGUAUCGAAGUGAUAGCCAAGAUGAAGUUGAAAAAGGAAUUCCAAAGUCUGAAUCAGAGGCCACCUCAGAGAGACAACAGAGGAUUGAGCAUCA
# B16: ENSG00000066933:stop:overlap|stop_codon|ENSG00000066933|stop_codon|NA|stop_codon (ssRNA)
# RNA: GGGAGUUCUACAGUCCGACGAUCAUAGCUCAGAGAAUUUGAAUAUGGAGUCUGAAUAUGCUAUCUCUGAGAAAUCAGAAGCUUAGCCCUUAGCUCCCUGAAGACAGCUGGCAAGUCUGAACCUUCCAGCAAGUUGCGAAAGCACAACAGAGGAUUGAGCAUCA
# B17: chr13:32776882:32776983:+|3pUTR|ENSG00000083642|unk|total|mutant (ssRNA)
# RNA: GGGAGUUCUACAGUCCGACGAUCAAAGUGUUUUGAAUUGUGUCUUAAUCUCUCCAUAUUCAACUAUUCUUCAUUUACAACAACCGUGACACCAGUAAUUAUGAGAGGCUGUCAUAUAUCAAAGCAGCUCAGGUGGGAUCAACACAACAGAGGAUUGAGCAUCA
# B18: chr4:124666837:124666938:-|3pUTR|ENSG00000151458|msi1|total|mutant (ssRNA)
# RNA: GGGAGUUCUACAGUCCGACGAUCAAUGAUUUCUUGGCAGUUUAAAAAAAAUAUUUUACCGCCGUUCCGGGAGCUGCUUUAAGCCGUUUAAAUCUGGAUUUUCCCAGCCGAAUUCUUCUCAUCUCUGGCUAAACAUGUCAGAACCAACAGAGGAUUGAGCAUCA
# B19: chr10:92030471:92030572:+|3pUTR|ENSG00000095564|unk|FALSE|unique (ssRNA)
# RNA: GGGAGUUCUACAGUCCGACGAUCUAUUUUUUUAUUAACUAUUUAUUUGCUAGUUCCAUAAACCAGCUCUUUAACAUAGCUUAUAGUAAUUGAUAUUUUCUUAGAAUAAGUACAGAGCAAUAUAUCAUUAAAGGGCUAUGAAGGCAACAGAGGAUUGAGCAUCA
# B20: chr20:11926050:11926151:+|3pUTR|ENSG00000132640|msi1|FALSE|unique (ssRNA)
# RNA: GGGAGUUCUACAGUCCGACGAUCAUGAAAUGGAAUGAAGGCUAAUAUGCUUGCUUUAUUUACUUUUGUAAUCUUGGAUUUUGUAGCUUUUAAAACUAGAAACCAUUGUUCUAACAAAGCAGGCAACUUUAUUCUAUAAACACACAACAGAGGAUUGAGCAUCA
# B21: chr1:235448940:235449205:-|3pUTR|ENSG00000162885|unk|FALSE|unique (ssRNA)
# RNA: GGGAGUUCUACAGUCCGACGAUCAAUAGAGAAUUCCAUUAAAACUAGUCUUAUGACAGAUAUUAACUGUGUUCAGAUUUUAUUAGGCUAGCUAGUUUCUUUCUAUUUAAUAUUUAAAUCUUAUCAUGAAAUGCAGUGAUGAGCCAACAGAGGAUUGAGCAUCA
# B22: chr10:92030471:92030572:+|3pUTR|ENSG00000095564|unk|total|mutant (ssRNA)
# RNA: B19 RNA with U50C, A51C, U76C, A77C, U83C, A84C, U101C, A102C
# B23: chr3:10101824:10101929:+|3pUTR|ENSG00000144554|unk|FALSE|unique (ssRNA)
# RNA: GGGAGUUCUACAGUCCGACGAUCAAAAUCUCUGAGUCAUGAUUCUGGACUUUGGGAGCUAGUUUUGAAACUCUGAUUUAUUGUAGAACUUAGGCUUGUACCAAUUUUACAAAUAAAUUCUGUUCUAAGUUCUGCCUCAGUUGCCAACAGAGGAUUGAGCAUCA
# B24: chr4:124666837:124666938:-|3pUTR|ENSG00000151458|msi1|FALSE|unique (ssRNA)
# RNA: B18 RNA with C58U, C59A, C61U, C62A, C66U, C67A, C83U, C84A, C107U, C108A
# B25: chr20:11926050:11926151:+|3pUTR|ENSG00000132640|msi1|total|mutant (ssRNA)
# RNA: B20 RNA with U83C, A84C, U96C, A97C
# Molecular target: MSI1 full-length (mouse, UniProt Q61474 1-362)
# Sequence (Q61474 whole entry): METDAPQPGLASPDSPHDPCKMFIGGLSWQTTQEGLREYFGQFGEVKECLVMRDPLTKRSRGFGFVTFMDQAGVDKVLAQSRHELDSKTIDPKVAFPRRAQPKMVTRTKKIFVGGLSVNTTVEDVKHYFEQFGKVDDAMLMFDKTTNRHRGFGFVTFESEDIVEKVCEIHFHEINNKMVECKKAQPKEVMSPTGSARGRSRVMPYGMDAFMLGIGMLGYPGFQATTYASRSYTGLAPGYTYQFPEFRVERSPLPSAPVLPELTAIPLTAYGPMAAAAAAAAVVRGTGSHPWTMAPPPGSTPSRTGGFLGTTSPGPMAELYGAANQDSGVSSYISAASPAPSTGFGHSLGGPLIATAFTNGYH
# Assay: nsRBNS (natural sequence RNA bind-n-seq); RBNS binding buffer (assumed for nsRBNS): 25 mM Tris pH 7.5, 150 mM KCl, 3 mM MgCl2, 0.01% Triton X-100, 500 ug/ml BSA, 20 U/ml SUPERase-In, 4 C; UNK is unkempt and MSI1 is Musashi-1; names of the RNAs are library labels; protein concentration not given here; high values mean tight binding
row,Binder,binding signal [enrichment R]
1,B1,0.305
2,B2,0.831
3,B3,1.15
4,B4,26.6
5,B5,3.32
6,B6,1.51
7,B7,43.1
8,B8,0.468
9,B9,0.339
10,B10,0.782
11,B11,0.38
12,B12,0.363
13,B13,1.31
14,B14,0.51
15,B15,0.29
16,B16,16.9
17,B17,0.958
18,B18,0.225
19,B19,39.5
20,B20,1.07
21,B21,13.3
22,B22,27.9
23,B23,0.376
24,B24,23.2
25,B25,0.37
